Source: PubChem (Broad Institute)
Rows were chosen to be rich in hits. Some 3.1% of all compounds tested hit in one or more screens of this group.
DENV2 CPE rescue: inhibitors of DENV2 cytopathic effect; DENV2-infected cells, cytopathic effect rescue, plate reader; CPE inhibition, % at 9.99 µM; actives 1.7% (n = 350,000); in the data active = CPE inhibition above about 20%, passing the limit was not always enough; inconclusive = no clear call, values can overlap the other calls; tested in BHK-21 cells
INS-1E GSIS act: GLuc luminescence reporter in INS-1E cells, primary screen for activators of glucose-dependent secretion of insulin. INS-1E GLuc reporter insulin secretion, 2-3 h. activation, % at 16.6 µM. actives 0.61% (n = 370,000);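 active = lowest replicate activation of at least 40%, so every replicate reaches that level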
RAD52 anneal inh: blocks human RAD52 DNA annealing; recombinant RAD52 DNA annealing, FRET fluorescence; inhibition, % at 18.7 µM; actives 0.46% (n = 360,000);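 active = every replicate showing at least 50% inhibition; inconclusive = mean inhibition at least 50% but not in every replicate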
MLL AF4-AF9 inh: blocks AF4 peptide binding to human AF9; P42568; AlphaScreen, biotin-AF4 peptide binding to FLAG-AF9; inhibition, % at 10 µM; actives 0.47% (n = 350,000); AID 651704;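 active = every replicate reaching a set inhibition limit, whatever the replicate mean, cut at about 25% in these data; inconclusive = mean inhibition reaches that limit but some replicates miss it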
Target sequence (P42568 whole entry, looked up): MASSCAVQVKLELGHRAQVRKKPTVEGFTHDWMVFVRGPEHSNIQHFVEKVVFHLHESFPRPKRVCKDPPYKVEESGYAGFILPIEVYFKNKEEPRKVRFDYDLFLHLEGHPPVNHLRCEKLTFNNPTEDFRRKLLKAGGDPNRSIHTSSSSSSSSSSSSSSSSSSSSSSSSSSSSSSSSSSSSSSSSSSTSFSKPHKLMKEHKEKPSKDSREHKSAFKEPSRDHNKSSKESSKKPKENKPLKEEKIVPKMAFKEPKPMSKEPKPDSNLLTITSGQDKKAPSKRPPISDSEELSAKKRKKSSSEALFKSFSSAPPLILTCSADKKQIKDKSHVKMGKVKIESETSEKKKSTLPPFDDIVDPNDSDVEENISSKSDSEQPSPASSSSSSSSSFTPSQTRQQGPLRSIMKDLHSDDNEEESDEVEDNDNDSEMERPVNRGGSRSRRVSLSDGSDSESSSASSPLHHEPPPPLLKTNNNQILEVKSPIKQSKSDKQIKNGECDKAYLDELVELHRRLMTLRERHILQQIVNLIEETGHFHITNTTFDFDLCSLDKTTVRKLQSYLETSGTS
dFosB act: activators of mouse delta FosB homodimer; P13346; purified delta FosB, TAMRA-CDK5 oligo fluorescence polarization; percent of positive-control signal above neutral wells; activation, % at 25 µM; actives 0.99% (n = 340,000);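 active = mean activation above about 17%, with every replicate also reaching it, limit read from the data, passing the limit was not always enough; inconclusive = only one of the two conditions met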
RAD54 inh: inhibitors of human RAD54 branch migration. Q92698. RAD54 Holliday junction branch migration, FAM/BHQ fluorescence. actives 0.14% (n = 360,000). inhibition, % at 10.4 µM. AID 602329;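 active = mean normalized replicate activity at least 40 and at least half of replicates scoring 40 or more; inconclusive = only one of the two criteria met; inactive = mean below 40 and under half of replicates reaching 40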;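 also: inhibitors cause a drop in the FAM fluorescence signal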
Numbers stand for hits; 0 = inactive; ? = inconclusive; - = no result shown.

SMILES	DENV2 CPE rescue	INS-1E GSIS act	RAD52 anneal inh	MLL AF4-AF9 inh	dFosB act	RAD54 inh
COC(=O)[C@H]1[C@H](CO)[C@H]2Cn3c(ccc(-c4cccnc4)c3=O)[C@H]2N1Cc1ccccc1F	0	0	0	0	-	0
C[C@H](CO)N1C[C@H](C)[C@H](CN(C)C(=O)Nc2ccc(C(F)(F)F)cc2)Oc2ncc(C#C[C@@H](C)O)cc2C1=O	0	0	0	0	-	0
COc1ccc(CN(C)C[C@@H]2OCCCC[C@H](C)Oc3ccc(NC(=O)Nc4ccccc4)cc3C(=O)N([C@H](C)CO)C[C@H]2C)cc1	38.6	0	-	-	-	0
C[C@H](CO)N1C[C@H](C)[C@H](CN(C)C(=O)C2CCCCC2)Oc2cc(-c3ccccc3)ccc2S1(=O)=O	0	0	0	0	-	0
COc1ccc(NC(=O)N(C)C[C@@H]2Oc3ccc(NS(=O)(=O)c4cn(C)cn4)cc3CC(=O)N([C@H](C)CO)C[C@@H]2C)cc1	77	0	0	0	-	0
C/C=C/c1ccc([C@@H]2[C@@H](CNC(=O)c3ccccc3)N(C(C)=O)[C@H]2CO)cc1	0	0	-	-	-	0
CCC(=O)N1CC2(CN(C(=O)Cc3ccccc3)C2)c2c(n(C)c3cc(OC)ccc23)[C@H]1CO	0	0	0	0	-	-
CN1/C(=C\C(=O)c2cccs2)Sc2ccccc21	-	-	-	-	0	0
COc1ccccc1-c1ccc(C2[C@@H]3CN(S(=O)(=O)c4ccccc4C)C[C@H]2N3)cc1 (stereo partly drawn)	0	0	51	0	-	-
CC[C@]12c3[nH]c4ccccc4c3CCN1C(=O)C(CC(=O)NCCC1=CCCCC1)C[C@@H]2C(=O)N1CCN(C(=O)C2CC2)CC1 (stereo partly drawn)	54	-	0	0	0	0
Cc1cccc(S(=O)(=O)N2CCCCN3[C@H](CO)[C@H](c4ccc(C#CC(C)C)cc4)[C@H]3C2)c1	0	0	0	0	-	0
O=C(c1ccccc1Cc1ccccc1)N1CCN(S(=O)(=O)c2ccccc2)CC1	68	0	0	0	0	0
C[C@H](NC(=O)N(C)C[C@H]1OCc2ccccc2-c2c(n(C)c3ccccc23)C(=O)N([C@H](C)CO)C[C@H]1C)c1ccccc1	32	0	0	0	-	-
CCn1c(SCC(=O)N2CCCCCC2)nc2c([nH]c3ccccc32)c1=O	63	0	0	0	0	0
CCCCCCC1CCC(C(=O)Nn2c(C)nc3ccccc3c2=O)CC1 (stereo not drawn)	-	69	-	-	0	0
C[C@H](CO)N1C[C@H](C)[C@H](CN(C)Cc2ccc(C(=O)O)cc2)Oc2ccc(NC(=O)Cc3cn(C)c4ccccc34)cc2C1=O	70	0	0	0	-	0
Cc1ccc(S(=O)(=O)N(C)C[C@H]2Oc3ccc(NC(=O)Nc4ccc(F)cc4)cc3CC(=O)N([C@H](C)CO)C[C@@H]2C)cc1	80	0	0	0	-	0
O=C(Cn1ccccc1=S)c1ccc(Cl)c(Cl)c1	0	0	0	0	-	0
C[C@@H]1CN([C@@H](C)CO)C(=O)c2cccc(NC(=O)Nc3ccc(C(F)(F)F)cc3)c2O[C@@H]1CN(C)C(=O)Nc1ccc(C(F)(F)F)cc1	0	0	0	0	-	0
COc1ccc(C2=NN(C(=O)c3ccco3)C(c3cccs3)C2)cc1OC (stereo not drawn)	0	81	0	0	-	0
C[C@@H]1CN([C@@H](C)CO)C(=O)c2cc(NC(=O)Nc3ccc(F)cc3)ccc2O[C@@H](C)CCCCO[C@@H]1CN(C)C(=O)Nc1ccc2c(c1)OCO2	23	0	0	0	-	-
Cn1c(=O)[nH]c(=O)c2c1nc(NCc1ccccc1)n2Cc1ccc(F)cc1	0	0	0	0	0	0
COc1cccc(C(=O)Nc2ccc3c(c2)C(=O)N(C)C[C@@H](OC)[C@H](C)CN(CC2CC2)[C@H](C)CO3)c1	0	0	0	0	-	0
CN(C)c1ccc(C=Nc2ccc(N(C)C)cc2)cc1	-	-	-	-	0	0
CCOC(=O)C1=C(COC(=O)/C=C/c2ccc(OCC)c(OC)c2)NC(=O)NC1C (stereo not drawn)	?	90	0	0	0	-
SMILES	DENV2 CPE rescue	INS-1E GSIS act	RAD52 anneal inh	MLL AF4-AF9 inh	dFosB act	RAD54 inh
O=C(Nc1ccccc1C(=O)N/N=C/c1ccccc1)c1ccco1	0	93	0	0	88	0
COc1cccc(NC(=O)N2CC(=O)N3[C@H](CO)[C@H](c4ccc(C5=CCCCC5)cc4)[C@@H]3C2)c1	0	0	-	0	-	-
COc1ccc(NC(=O)Nc2ccc3c(c2)C(=O)N([C@H](C)CO)C[C@H](C)[C@H](CN(C)C(=O)Nc2ccc(C(F)(F)F)cc2)OCCCC[C@H](C)O3)cc1	47.8	0	0	0	-	0
CCCCCCOC(=O)c1ccc(N)cc1	0	0	0	0	0	0
CN(C)C(=O)CCc1ccc2c3c([nH]c2c1)[C@]1(CCc2ccccc2)[C@@H](C(=O)N2CCCCC2)C[C@H](CC(=O)NCc2ccco2)C(=O)N1CC3	0	0	0	0	0	0
C[C@@H]1CCCCO[C@@H](CN(C)CC2CCCCC2)[C@H](C)CN([C@@H](C)CO)C(=O)c2cc(NC(=O)CCCCCC(=O)Nc3ccccc3N)ccc2O1	0	0	0	0	-	0
CO[C@@H]1CN(C)C(=O)c2ccc(NC(C)=O)cc2OC[C@@H](C)N(Cc2cc(F)ccc2F)C[C@H]1C	0	0	0	0	-	0
CCOC(=O)N1CCC(NC(=O)c2cccc3c2C(=O)N(CCOC)C3)CC1	62	-	0	0	0	0
O=S(=O)(c1cccs1)N1CCCc2ccccc21	-	0	-	-	0	0
CO[C@H]1O[C@H](CO)[C@@H](OC(=O)Nc2cccc(F)c2)[C@H](OC(=O)Nc2ccc3c(c2)OCO3)[C@@H]1OC(=O)Nc1ccc2c(c1)OCO2	0	-	0	0	-	0
COc1ccc(CN(C)C[C@H]2Oc3ccc(NC(=O)Nc4ccc(C(F)(F)F)cc4)cc3C(=O)N([C@@H](C)CO)C[C@H]2C)cc1	0	0	0	0	-	0
CC(SCC(=O)Nc1ccccc1)c1nc2ccccc2c(=O)[nH]1 (stereo not drawn)	-	0	0	0	0	0
Cc1ccccc1S(=O)(=O)N1C[C@@H](O)COC[C@H]2O[C@H](CC(=O)N3CCC(Cc4ccccc4)CC3)CC[C@@H]21	68	0	0	0	-	0
